Data from article PMC7862700, “An all-to-all approach to the identification of sequence-specific readers for epigenetic DNA modifications on cytosine”.

Experiments:
Assay in all cases: DAPPL (digital affinity profiling via proximity ligation, sequencing); 10 mM Tris-HCl pH 7.5, 50 mM NaCl, 1 mM DTT, 4% glycerol, room temperature, 30 min; GST-TFs on glutathione beads, 16-mer random dsDNA library, 0.1% formaldehyde crosslink after washing; high values mean tight binding
[1] = target: T1, FEV (Homo sapiens, UniProt Q99581 1-238); settings: protein: recombinant; tags: N-terminal GST; dsDNA, one strand shown
T1 sequence: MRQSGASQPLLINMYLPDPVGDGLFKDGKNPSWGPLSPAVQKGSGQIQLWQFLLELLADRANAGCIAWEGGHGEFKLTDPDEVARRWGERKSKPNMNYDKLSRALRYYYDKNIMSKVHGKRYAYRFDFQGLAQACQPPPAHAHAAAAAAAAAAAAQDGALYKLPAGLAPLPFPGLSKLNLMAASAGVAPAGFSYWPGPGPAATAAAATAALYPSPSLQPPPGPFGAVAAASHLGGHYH
Method in brief: (§1)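 Sequencing on an Illumina NextSeq500 followed washing, crosslinking with 0.1% formaldehyde, proximity ligation (BsaI/T4 ligase, 1 h, 37 °C) and PCR amplification of pools that had been incubated for 30 min at room temperature with 200 nmole of a random double-stranded 16-mer DNA library in Tris/NaCl/DTT/glycerol buffer. Each pool held DNA-barcoded human transcription factors, expressed in yeast as GST fusions and captured on glutathione beads, plus a tag-only sample. Binding signal is a hexamer's read frequency for a factor divided by its frequency in the tag-only sample.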

[2] = target: ETV5 (Homo sapiens, UniProt P41161 1-510); settings: protein: recombinant; tags: N-terminal GST; dsDNA, one strand shown
Chain of ETV5 (P41161 whole entry): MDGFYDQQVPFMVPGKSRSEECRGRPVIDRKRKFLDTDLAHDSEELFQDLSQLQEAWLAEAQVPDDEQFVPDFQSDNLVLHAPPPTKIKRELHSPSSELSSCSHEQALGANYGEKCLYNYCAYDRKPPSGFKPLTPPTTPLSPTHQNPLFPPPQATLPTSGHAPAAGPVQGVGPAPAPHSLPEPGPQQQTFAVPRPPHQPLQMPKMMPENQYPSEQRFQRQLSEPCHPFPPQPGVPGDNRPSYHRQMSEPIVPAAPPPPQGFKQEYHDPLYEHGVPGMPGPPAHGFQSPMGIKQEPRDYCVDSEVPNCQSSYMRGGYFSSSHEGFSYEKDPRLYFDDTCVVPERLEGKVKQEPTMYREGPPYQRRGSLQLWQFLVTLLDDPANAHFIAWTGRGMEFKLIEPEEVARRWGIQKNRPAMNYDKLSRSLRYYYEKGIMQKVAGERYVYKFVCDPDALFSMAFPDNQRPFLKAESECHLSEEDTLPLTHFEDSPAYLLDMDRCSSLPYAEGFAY
Method in brief: as §1

[3] = target: HSF1 (Homo sapiens, UniProt Q00613 1-529); settings: protein: recombinant; tags: N-terminal GST; chain copies: 3; dsDNA, one strand shown
Chain of HSF1 (Q00613 whole entry): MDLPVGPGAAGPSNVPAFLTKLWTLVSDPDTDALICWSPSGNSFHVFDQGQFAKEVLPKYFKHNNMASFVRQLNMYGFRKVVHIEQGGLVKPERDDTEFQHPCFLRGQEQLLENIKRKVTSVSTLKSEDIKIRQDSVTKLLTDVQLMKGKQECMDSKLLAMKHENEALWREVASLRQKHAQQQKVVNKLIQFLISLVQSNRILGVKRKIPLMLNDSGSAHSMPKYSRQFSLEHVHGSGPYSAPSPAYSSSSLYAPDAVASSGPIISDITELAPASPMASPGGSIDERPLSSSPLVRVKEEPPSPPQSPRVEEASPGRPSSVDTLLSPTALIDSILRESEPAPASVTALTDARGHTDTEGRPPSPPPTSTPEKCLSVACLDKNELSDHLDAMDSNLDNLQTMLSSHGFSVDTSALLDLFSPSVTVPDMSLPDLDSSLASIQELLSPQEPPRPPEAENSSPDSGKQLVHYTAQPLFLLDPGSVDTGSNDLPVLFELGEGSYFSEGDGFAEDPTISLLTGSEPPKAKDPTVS
Method in brief: as §1

[4] = target: T2, SPIC (Homo sapiens, UniProt Q8N5J4 1-248); settings: protein: recombinant; tags: N-terminal GST; dsDNA, one strand shown
T2 sequence: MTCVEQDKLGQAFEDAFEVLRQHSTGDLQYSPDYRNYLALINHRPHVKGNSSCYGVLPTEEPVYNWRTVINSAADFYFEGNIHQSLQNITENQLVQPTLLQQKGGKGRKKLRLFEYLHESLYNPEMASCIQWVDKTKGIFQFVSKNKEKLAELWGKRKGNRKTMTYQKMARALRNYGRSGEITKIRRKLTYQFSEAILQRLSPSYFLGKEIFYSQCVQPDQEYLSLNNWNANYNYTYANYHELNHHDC
Method in brief: as §1

[5] = target: ELF4 (Homo sapiens, UniProt Q99607 1-663); settings: protein: recombinant; tags: N-terminal GST; dsDNA, one strand shown
Chain of ELF4 (Q99607 whole entry): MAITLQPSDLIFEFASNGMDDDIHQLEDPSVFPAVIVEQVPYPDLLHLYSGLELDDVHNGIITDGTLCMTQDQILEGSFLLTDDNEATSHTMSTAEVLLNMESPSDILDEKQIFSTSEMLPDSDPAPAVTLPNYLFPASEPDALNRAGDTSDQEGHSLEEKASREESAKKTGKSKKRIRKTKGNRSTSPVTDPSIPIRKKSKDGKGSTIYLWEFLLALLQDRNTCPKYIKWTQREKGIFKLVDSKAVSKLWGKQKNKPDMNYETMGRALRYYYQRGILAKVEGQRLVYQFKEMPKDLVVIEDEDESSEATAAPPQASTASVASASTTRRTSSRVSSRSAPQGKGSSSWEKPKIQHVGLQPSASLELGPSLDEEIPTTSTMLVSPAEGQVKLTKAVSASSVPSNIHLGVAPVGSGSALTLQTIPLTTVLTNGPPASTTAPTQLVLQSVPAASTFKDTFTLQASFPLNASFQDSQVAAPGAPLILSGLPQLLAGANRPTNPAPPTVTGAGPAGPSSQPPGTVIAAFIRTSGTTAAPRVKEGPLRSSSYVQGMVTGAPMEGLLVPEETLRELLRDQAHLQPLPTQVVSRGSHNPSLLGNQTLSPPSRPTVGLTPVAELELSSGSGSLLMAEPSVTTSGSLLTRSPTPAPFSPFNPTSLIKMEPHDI
Method in brief: as §1

[6] = target: T3, ELK4 (Homo sapiens, UniProt P28324-2 1-405); settings: protein: recombinant; tags: N-terminal GST; dsDNA, one strand shown
T3 sequence: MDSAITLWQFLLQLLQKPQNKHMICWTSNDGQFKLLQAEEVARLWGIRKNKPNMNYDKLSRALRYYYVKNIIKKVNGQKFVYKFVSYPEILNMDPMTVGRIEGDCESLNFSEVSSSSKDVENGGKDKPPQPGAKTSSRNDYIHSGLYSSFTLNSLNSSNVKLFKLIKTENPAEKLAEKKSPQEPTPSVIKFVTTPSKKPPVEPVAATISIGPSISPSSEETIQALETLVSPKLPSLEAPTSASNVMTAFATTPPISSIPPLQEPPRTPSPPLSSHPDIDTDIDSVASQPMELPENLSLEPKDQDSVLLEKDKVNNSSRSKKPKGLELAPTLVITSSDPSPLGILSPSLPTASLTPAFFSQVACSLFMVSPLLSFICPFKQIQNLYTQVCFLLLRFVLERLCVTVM
Method in brief: as §1

[7] = target: T4, ETV2 (Homo sapiens, UniProt O00321 1-342); settings: protein: recombinant; tags: N-terminal GST; dsDNA, one strand shown
T4 sequence: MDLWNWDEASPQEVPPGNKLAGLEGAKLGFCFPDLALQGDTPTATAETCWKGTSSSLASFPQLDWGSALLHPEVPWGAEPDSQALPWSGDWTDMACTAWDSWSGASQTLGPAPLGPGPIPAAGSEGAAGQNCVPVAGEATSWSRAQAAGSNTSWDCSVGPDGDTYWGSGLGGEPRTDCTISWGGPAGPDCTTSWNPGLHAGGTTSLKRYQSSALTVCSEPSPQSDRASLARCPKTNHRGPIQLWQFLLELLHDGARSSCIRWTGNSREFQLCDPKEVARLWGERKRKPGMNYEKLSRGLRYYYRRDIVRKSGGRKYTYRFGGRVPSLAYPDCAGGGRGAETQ
Method in brief: as §1

[8] = target: T5, ELF3 (Homo sapiens, UniProt P78545 1-371); settings: protein: recombinant; tags: N-terminal GST; dsDNA, one strand shown
T5 sequence: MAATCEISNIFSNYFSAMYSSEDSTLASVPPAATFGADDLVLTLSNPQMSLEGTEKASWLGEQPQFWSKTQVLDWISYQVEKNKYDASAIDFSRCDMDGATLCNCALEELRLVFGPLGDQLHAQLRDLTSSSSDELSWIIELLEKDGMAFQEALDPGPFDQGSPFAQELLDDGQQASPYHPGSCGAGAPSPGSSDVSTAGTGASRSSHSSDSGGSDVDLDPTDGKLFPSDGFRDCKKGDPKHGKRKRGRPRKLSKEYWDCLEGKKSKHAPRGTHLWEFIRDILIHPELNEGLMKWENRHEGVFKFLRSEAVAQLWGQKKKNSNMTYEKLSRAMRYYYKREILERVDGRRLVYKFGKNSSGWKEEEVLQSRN
Method in brief: as §1

[9] = target: CRX (Homo sapiens, UniProt O43186 1-299); settings: protein: recombinant; tags: N-terminal GST; dsDNA, one strand shown
Chain of CRX (O43186 whole entry): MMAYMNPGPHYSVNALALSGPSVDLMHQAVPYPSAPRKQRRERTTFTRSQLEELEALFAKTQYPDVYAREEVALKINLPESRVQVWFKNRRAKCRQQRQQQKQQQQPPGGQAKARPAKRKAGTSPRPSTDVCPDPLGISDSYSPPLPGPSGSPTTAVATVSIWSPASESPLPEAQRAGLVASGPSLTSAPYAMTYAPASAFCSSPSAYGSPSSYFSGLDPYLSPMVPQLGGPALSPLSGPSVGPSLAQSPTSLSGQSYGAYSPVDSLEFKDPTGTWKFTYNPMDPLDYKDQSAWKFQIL
Method in brief: as §1

[10] = target: ETV1 (Homo sapiens, UniProt P50549 1-477); settings: protein: recombinant; tags: N-terminal GST; dsDNA, one strand shown
Chain of ETV1 (P50549 whole entry): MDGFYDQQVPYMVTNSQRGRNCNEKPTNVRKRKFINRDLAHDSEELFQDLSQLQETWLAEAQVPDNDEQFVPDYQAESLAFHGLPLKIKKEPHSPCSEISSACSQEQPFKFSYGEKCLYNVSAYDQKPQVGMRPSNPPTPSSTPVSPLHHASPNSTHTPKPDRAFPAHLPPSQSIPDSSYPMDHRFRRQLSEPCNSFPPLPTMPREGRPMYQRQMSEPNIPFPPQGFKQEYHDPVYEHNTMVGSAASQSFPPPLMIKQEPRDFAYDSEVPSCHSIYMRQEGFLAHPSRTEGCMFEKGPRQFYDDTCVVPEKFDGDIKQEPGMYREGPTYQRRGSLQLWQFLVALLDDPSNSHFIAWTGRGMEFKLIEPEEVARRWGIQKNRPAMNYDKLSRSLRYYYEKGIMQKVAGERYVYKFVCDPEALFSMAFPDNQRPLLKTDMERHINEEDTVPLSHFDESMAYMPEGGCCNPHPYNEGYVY
Method in brief: as §1

[11] = target: T6, ERF (Homo sapiens, UniProt P50548 1-548); settings: protein: recombinant; tags: N-terminal GST; dsDNA, one strand shown
T6 sequence: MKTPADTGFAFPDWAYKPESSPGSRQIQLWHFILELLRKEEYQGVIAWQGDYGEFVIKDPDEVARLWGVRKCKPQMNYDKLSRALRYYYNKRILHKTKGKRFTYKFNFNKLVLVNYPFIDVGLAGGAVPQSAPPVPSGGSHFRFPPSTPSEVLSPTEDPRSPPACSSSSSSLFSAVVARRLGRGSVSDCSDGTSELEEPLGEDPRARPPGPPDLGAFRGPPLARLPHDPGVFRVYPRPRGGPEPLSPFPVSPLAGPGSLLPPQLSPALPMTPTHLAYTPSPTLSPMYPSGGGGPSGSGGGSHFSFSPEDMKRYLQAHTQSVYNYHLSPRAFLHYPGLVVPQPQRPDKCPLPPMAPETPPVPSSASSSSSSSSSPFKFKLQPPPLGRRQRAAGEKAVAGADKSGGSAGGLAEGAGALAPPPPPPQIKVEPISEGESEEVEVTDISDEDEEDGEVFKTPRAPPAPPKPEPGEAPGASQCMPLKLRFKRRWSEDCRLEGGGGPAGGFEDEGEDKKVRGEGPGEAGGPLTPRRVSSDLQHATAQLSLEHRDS
Method in brief: as §1

[12] = target: T7, ETV3L (Homo sapiens, UniProt Q6ZN32 1-361); settings: protein: recombinant; tags: N-terminal GST; dsDNA, one strand shown
T7 sequence: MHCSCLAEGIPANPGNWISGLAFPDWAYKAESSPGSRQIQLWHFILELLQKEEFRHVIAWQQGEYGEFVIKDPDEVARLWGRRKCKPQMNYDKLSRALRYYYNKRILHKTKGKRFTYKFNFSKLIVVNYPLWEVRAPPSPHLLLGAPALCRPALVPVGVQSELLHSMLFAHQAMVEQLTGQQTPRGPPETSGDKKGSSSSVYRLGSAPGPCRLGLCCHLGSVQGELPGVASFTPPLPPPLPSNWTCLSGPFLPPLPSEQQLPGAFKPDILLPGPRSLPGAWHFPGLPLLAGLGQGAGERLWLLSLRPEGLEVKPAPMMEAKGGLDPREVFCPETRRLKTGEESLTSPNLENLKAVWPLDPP
Method in brief: as §1

[13] = target: T8, ETS2 (Homo sapiens, UniProt P15036 1-469); settings: protein: recombinant; tags: N-terminal GST; dsDNA, one strand shown
T8 sequence: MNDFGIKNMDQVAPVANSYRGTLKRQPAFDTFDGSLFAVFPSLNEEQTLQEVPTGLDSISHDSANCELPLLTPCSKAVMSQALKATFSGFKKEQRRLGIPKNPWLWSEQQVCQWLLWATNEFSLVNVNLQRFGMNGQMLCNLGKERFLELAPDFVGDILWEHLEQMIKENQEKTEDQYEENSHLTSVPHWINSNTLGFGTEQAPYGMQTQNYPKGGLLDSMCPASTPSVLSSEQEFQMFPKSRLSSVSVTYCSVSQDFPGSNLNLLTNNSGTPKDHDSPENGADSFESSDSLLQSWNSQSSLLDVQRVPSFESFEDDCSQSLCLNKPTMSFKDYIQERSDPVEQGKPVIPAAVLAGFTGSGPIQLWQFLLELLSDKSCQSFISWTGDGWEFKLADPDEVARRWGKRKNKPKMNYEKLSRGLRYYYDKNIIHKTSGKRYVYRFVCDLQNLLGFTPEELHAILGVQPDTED
Method in brief: as §1

[14] = target: T9, SPDEF (Homo sapiens, UniProt O95238 1-335); settings: protein: recombinant; tags: N-terminal GST; dsDNA, one strand shown
T9 sequence: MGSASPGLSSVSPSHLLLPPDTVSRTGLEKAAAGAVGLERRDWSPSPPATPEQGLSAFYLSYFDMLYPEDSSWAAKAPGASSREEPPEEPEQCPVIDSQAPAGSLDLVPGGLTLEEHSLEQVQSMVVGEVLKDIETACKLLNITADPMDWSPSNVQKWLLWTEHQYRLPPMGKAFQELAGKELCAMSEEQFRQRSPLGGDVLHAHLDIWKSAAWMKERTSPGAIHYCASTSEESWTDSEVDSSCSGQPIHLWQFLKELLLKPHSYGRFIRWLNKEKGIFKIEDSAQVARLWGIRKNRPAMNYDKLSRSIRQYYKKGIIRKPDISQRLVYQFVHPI
Method in brief: as §1

[15] = target: T10, ETV7 (Homo sapiens, UniProt Q9Y603 1-341); settings: protein: recombinant; tags: N-terminal GST; dsDNA, one strand shown
T10 sequence: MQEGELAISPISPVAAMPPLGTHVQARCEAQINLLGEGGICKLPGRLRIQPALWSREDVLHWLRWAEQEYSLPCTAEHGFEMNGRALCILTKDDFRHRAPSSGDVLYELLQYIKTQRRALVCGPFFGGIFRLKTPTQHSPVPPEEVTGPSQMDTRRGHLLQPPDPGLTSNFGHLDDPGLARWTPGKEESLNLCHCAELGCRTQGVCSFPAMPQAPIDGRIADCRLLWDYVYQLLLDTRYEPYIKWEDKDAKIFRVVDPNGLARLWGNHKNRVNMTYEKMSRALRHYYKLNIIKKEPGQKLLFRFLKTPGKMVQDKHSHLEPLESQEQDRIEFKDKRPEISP
Method in brief: as §1

[16] = target: T11, ELF5 (Homo sapiens, UniProt Q9UKW6-2 1-255); settings: protein: recombinant; tags: N-terminal GST; dsDNA, one strand shown
T11 sequence: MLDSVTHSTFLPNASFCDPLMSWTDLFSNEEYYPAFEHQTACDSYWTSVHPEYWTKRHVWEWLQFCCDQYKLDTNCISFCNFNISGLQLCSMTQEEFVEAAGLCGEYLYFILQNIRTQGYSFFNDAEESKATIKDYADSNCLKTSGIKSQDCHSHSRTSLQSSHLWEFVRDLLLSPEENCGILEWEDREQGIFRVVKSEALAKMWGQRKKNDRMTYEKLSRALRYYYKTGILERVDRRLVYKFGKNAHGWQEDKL
Method in brief: as §1

[17] = target: T12, ETV3 (Homo sapiens, UniProt P41162-2 1-143); settings: protein: recombinant; tags: N-terminal GST; dsDNA, one strand shown
T12 sequence: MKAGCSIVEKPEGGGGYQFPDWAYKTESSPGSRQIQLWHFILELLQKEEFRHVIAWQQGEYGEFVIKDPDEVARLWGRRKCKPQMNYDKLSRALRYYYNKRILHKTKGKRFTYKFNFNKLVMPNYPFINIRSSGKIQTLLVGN
Method in brief: as §1

[18] = target: ETV6 (Homo sapiens, UniProt P41212 1-452); settings: protein: recombinant; tags: N-terminal GST; dsDNA, one strand shown
Chain of ETV6 (P41212 whole entry): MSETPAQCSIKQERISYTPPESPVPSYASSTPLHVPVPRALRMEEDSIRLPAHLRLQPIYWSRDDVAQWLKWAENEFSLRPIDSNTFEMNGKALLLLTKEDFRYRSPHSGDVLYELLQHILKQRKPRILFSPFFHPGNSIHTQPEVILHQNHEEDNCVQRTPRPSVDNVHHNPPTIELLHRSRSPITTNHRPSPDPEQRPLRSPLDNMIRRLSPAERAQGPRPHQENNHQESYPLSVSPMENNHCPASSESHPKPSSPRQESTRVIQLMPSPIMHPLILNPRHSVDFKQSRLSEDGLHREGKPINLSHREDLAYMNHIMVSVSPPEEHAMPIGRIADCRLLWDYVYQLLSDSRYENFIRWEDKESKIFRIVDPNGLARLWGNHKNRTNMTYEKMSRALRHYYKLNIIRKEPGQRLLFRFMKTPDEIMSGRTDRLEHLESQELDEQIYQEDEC
Method in brief: as §1

Sequence	binding signal [1]	binding signal [2]	binding signal [3]	binding signal [4]	binding signal [5]	binding signal [6]	binding signal [7]	binding signal [8]	binding signal [9]	binding signal [10]	binding signal [11]	binding signal [12]	binding signal [13]	binding signal [14]	binding signal [15]	binding signal [16]	binding signal [17]	binding signal [18]
ATGACA	1.22 fold enrichment (6-mer frequency, TF over GST control)	1.29 fold enrichment (6-mer frequency, TF over GST control)	1.09 fold enrichment (6-mer frequency, TF over GST control)	1.14 fold enrichment (6-mer frequency, TF over GST control)	1.32 fold enrichment (6-mer frequency, TF over GST control)	1.19 fold enrichment (6-mer frequency, TF over GST control)	1.19 fold enrichment (6-mer frequency, TF over GST control)	1.33 fold enrichment (6-mer frequency, TF over GST control)	1.09 fold enrichment (6-mer frequency, TF over GST control)	1.28 fold enrichment (6-mer frequency, TF over GST control)	1.31 fold enrichment (6-mer frequency, TF over GST control)	1.28 fold enrichment (6-mer frequency, TF over GST control)	1.33 fold enrichment (6-mer frequency, TF over GST control)	1.31 fold enrichment (6-mer frequency, TF over GST control)	1.44 fold enrichment (6-mer frequency, TF over GST control)	1.24 fold enrichment (6-mer frequency, TF over GST control)	1.39 fold enrichment (6-mer frequency, TF over GST control)	1.34 fold enrichment (6-mer frequency, TF over GST control)
ACTAAA	1.24 fold enrichment (6-mer frequency, TF over GST control)	1.24 fold enrichment (6-mer frequency, TF over GST control)	1.37 fold enrichment (6-mer frequency, TF over GST control)	1.14 fold enrichment (6-mer frequency, TF over GST control)	1.31 fold enrichment (6-mer frequency, TF over GST control)	1.4 fold enrichment (6-mer frequency, TF over GST control)	1.24 fold enrichment (6-mer frequency, TF over GST control)	1.33 fold enrichment (6-mer frequency, TF over GST control)	1.6 fold enrichment (6-mer frequency, TF over GST control)	1.31 fold enrichment (6-mer frequency, TF over GST control)	1.27 fold enrichment (6-mer frequency, TF over GST control)	1.32 fold enrichment (6-mer frequency, TF over GST control)	1.3 fold enrichment (6-mer frequency, TF over GST control)	1.25 fold enrichment (6-mer frequency, TF over GST control)	1.24 fold enrichment (6-mer frequency, TF over GST control)	1.28 fold enrichment (6-mer frequency, TF over GST control)	1.21 fold enrichment (6-mer frequency, TF over GST control)	1.28 fold enrichment (6-mer frequency, TF over GST control)
